The structures appear in SMILES notation. The whole screen tested about 290,000 compounds, of which about 3,000 (1%) were called active. This excerpt belongs to a sample that is enriched for actives. A number with no mark means an inactive call. Cut-off read from the data, not from the text of the source: active = inhibition mostly above about 36% (no sharp cut-off); inactive = mostly below about 34%.

In general, inhibition refers to the drop in the measured response relative to a control, in per cent.

This test in a line: NOD1 signaling inhibitors, primary screen, cell-based, luminescence, uHTS (AID 1578).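 Note: HEK-293T reporter cells stimulated with the NOD1 agonist gamma-tri-DAP.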 The note with it: NOD1-driven NF-kB luciferase reporter cells, at 4 µM, active compounds read high. (In general: A reporter such as luciferase makes a cellular process visible.)
`CN(C(=O)c1cnc(N2CCN(c3ncccn3)CC2)c2ccccc12)c1ccc(Cl)cc1`: the inhibition was 14.2%.

For the compound `CC(=O)N1N=C(c2ccc(Cl)cc2)CC1c1ccc([N+](=O)[O-])cc1` (configuration not stated), the inhibition was -12.3%. Then `COC(=O)c1cnn(-c2ccc(Cl)cc2)c1/C=N/NC(N)=S`, with 5.8%; and `Cc1cccc(C)c1NC(=O)C1C2C=CC(C2)C1C(=O)O` (configuration not stated), with -40.2%; and `COc1ccc(N2C(=O)c3ccc(C(=O)Nc4cc(OC)ccc4OC)cc3C2=O)cc1`, with -3.6%. Then `Clc1cncc(Cl)c1N/N=C/c1ccccc1`, with -10.5%; and `CCOC(=O)c1c(NC(=O)C(=O)N/N=C/c2ccc(O)c(OC)c2)sc2c1CCCCC2`, with 81.2% (active).

`O=C(Nc1ncn[nH]1)c1ccccc1O`: the inhibition was 1.8%.

On to `CN1CCN(CC(=O)N2c3ccccc3C(=O)Nc3cccnc32)CC1`, for which the inhibition was -42.1%. Consider `O=c1c2ccccc2cnn1CCOc1cccc(Br)c1`, for which the inhibition was -51.9%. The figure for `CC(=O)Nc1ccccc1C(F)(F)F` is 5.2%; for `C/C=C/Cn1c(SCc2ccccc2)nc2c1c(=O)[nH]c(=O)n2C` it is 35%; for `CC(C)CC(=O)N/N=C/c1c(N)n(C)c(=O)n(C)c1=O` it is -7.7%. The figure for `CC(=O)NCc1ccc(-c2csc(N)n2)s1` is 1.1%.

`CC(C)NC(=O)C(=O)NCCN1CCN(C(=O)c2ccc(C(C)(C)C)cc2)CC1`: the inhibition was -31.9%. For the compound `CC(C)Oc1cccc(C(=O)C2CCCN(Cc3cnn(C(C)C)c3)C2)c1` (configuration not stated), the inhibition is -18.3%. Consider `CC(=O)c1cnc2nc(SCc3ccccc3)nn2c1C`, for which the inhibition is -36%. As for `CC1(C)OC2OC(C(=O)N/N=C/c3ccccc3F)C3OC(C)(C)OC3C2O1` (configuration not stated), the inhibition is -13.7%.

Turning to `NS(=O)(=O)c1ccc(CNC(=O)c2cccnc2Cl)cc1`, the inhibition was -10.3%. Then `CC(C)[C@@H]1COC(c2cccc(C3=N[C@H](C(C)C)CO3)n2)=N1`, with 11.3%; and `CN1C(=O)N(C)c2ccc(C=O)c3cccc1c23`, with -32.8%. Regarding `CCCOc1ccc2cc(-c3ccccn3)c(=O)oc2c1`, the inhibition was 41.1%. Take `O=C(O)c1c2c(nc3ccccc13)/C(=C/c1ccc(O)cc1)CC2`: the inhibition is 63.5% (active). The figure for `CC1CCCC(C)N1C(=O)CSc1nc2c(c(=O)n(C)c(=O)n2C)n1C` (configuration not stated) is -1%. As for `COCCC(=O)NC1CCCc2c1cnn2-c1cccc(C)c1C` (configuration not stated), the inhibition is -25.1%.

For `CC(=O)c1sc(Nc2nc3ccc(F)cc3s2)nc1C`, the inhibition was -20.9%. On to `O=C(CCn1nc(-c2ccccc2)ccc1=O)N1CCN(c2ccccn2)CC1`, for which the inhibition is -14.7%. For `Cc1cc(N2CCN(c3nc(-c4ccc([N+](=O)[O-])cc4)cs3)CC2)c2ccccc2n1`, the inhibition was 3.5%. Then `Cc1ccc(CNC(=O)C2CCN(S(=O)(=O)c3ccc(Br)s3)CC2)cc1`, with 16%; and `COCCN1Cc2cccc(C(=O)Nc3cccc(-c4nc5ccccc5[nH]4)c3)c2C1=O`, with -5.5%. On to `Cc1ccc(NC(=O)Cc2ccccc2)c(C)c1`, for which the inhibition was -29.9%. `Cc1cc(C(=O)CSc2nncn2C)c(C)n1-c1ccccc1`: the inhibition is -35.2%. Take `COc1ccc2nc(NC(=O)C3CCCN(S(=O)(=O)c4cccc5nonc45)C3)sc2c1` (configuration not stated): the inhibition is -1.6%. Consider `COc1ccc2nc(NC(C)=O)sc2c1`, for which the inhibition is -12.9%.

For `Cc1cc2nc(-c3ccc(SCC(=O)NC(C)C)nc3)[nH]c2cc1C`, the inhibition is 23.9%. Then `Cc1ccc2[nH]c3c(=O)n(Cc4ccco4)cnc3c2c1`, with 1.2%; and `Cc1cc(Cl)n2c(nc3ccccc32)c1C#N`, with -29.7%; and `Cc1ccc(/C=N/NC(=O)CNC(=O)c2ccc(S(=O)(=O)N3CCCC3)cc2)o1`, with -10.1%. With `O=c1c2ccccc2cnn1-c1nc2ccccc2[nH]1`, the inhibition is 99.7% (active). Turning to `C=CCSc1nnc(N2C(=O)C(O)=C(C(=O)c3ccco3)C2c2ccccc2F)s1` (configuration not stated), the inhibition is -10.7%. The figure for `CCOC(=O)c1cccc(N2C(=O)C3C4C=CC(CC4)C3C2=O)c1` (configuration not stated) is 7.8%; for `Nc1nnc(SCc2nnc(-c3ccccc3)o2)s1` it is -21%; for `N#C/C(=N\Nc1ccc(Cl)cc1)C(=O)c1ccsc1` it is 75.6% (active).

As to `CCOC(=O)c1ccc(Nc2c(OCC)c(=O)c2=O)cc1`, the inhibition is 8%. Then `Cc1ccc(C(=O)CSc2nnc3ccccn23)c(C)c1`, with 18.8%. Then `C=CCn1c(COc2ccccc2)nnc1SCC(=O)N/N=C/c1cc(Cl)ccc1O`, with 39.9% (active); and `O=C1c2ccccc2C2=Nc3ccccc3SC(c3cccc(F)c3)C12` (configuration not stated), with 49.7%. Regarding `CC1CC(NC(=O)Cc2ccc(Br)cc2)CC(C)(C)C1` (configuration not stated), the inhibition was -9.8%. On to `CCN(C(=O)COC(=O)CSc1ccc([N+](=O)[O-])cc1)C1CCS(=O)(=O)C1` (configuration not stated), for which the inhibition is -23.6%.

For the compound `c1ccc(-c2ccc(-c3nc(-c4ccncc4)no3)cc2)cc1`, the inhibition was 28.9%. Turning to `O=C(/C=C/c1ccccc1)NC(=S)Nc1ccc(N2CCOCC2)cc1`, the inhibition was -25.8%. With `S=c1sc2c(N3CCOCC3)ncnc2n1-c1ccccc1`, the inhibition was 9%.

Turning to `O=S(=O)(Nc1cc(Sc2ncn[nH]2)c(O)c2ccccc12)c1ccccc1`, the inhibition was -1.5%. The figure for `COc1cc(/C=N/Nc2ccc(C(=O)O)cc2)ccc1O` is -8.3%.

As for `CC(=O)Nc1ccc(S(=O)(=O)N(C)c2ccccc2)cc1`, the inhibition is -12.7%. In the case of `CCN1CCN(C(=S)c2ccc(O)cc2)CC1`, the inhibition was -31%. Consider `O=C(c1cc(-c2ccccc2)n[nH]1)N1CCc2c([nH]c3ccccc23)C1c1ccccn1` (configuration not stated), for which the inhibition was -14.3%. For `C=CCn1c(SCCCc2ccccc2)nc2c1c(=O)[nH]c(=O)n2C`, the inhibition is -1.2%. The figure for `CCCNC(=S)N1CCC(C(=O)c2ccc(F)cc2)CC1` is -20.1%; for `COc1ccc(N2CC(C(=O)Nc3ccccc3C(=O)NC3CC3)CC2=O)cc1` (configuration not stated) it is -5.8%. Then `COc1cc(OC)cc(C(=O)N[C@H](C(=O)OCc2cc(=O)oc3cc(C)ccc23)C(C)C)c1`, with -34.2%; and `COc1ccc(C(=O)NC(CC(=O)O)c2cc([N+](=O)[O-])ccc2Cl)c(SC)c1` (configuration not stated), with -14.4%.

For the origin of these results see PubChem BioAssay AID1578 (Sanford-Burnham Center for Chemical Genomics, 2009).
